# The whole screen tested about 220,000 compounds, of which about 910 (0.41%) were called active.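 Rule for the calls: active = primary inhibition above the hit cutoff, then over 50% inhibition at one or more dose response concentrations (cut at about 23% in these data, passing the limit was not always enough); inconclusive = conflicting primary data, or primary hits not chosen for dose response; inactive = low primary inhibition, or under 50% at every dose.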 The full list was thinned out, with actives kept by preference. Measured potencies and affinities stand elsewhere.
# Target: Aminopeptidase N (Plasmodium falciparum (isolate 3D7)) (UniProt O96935)
# Sequence (O96935 whole entry, looked up): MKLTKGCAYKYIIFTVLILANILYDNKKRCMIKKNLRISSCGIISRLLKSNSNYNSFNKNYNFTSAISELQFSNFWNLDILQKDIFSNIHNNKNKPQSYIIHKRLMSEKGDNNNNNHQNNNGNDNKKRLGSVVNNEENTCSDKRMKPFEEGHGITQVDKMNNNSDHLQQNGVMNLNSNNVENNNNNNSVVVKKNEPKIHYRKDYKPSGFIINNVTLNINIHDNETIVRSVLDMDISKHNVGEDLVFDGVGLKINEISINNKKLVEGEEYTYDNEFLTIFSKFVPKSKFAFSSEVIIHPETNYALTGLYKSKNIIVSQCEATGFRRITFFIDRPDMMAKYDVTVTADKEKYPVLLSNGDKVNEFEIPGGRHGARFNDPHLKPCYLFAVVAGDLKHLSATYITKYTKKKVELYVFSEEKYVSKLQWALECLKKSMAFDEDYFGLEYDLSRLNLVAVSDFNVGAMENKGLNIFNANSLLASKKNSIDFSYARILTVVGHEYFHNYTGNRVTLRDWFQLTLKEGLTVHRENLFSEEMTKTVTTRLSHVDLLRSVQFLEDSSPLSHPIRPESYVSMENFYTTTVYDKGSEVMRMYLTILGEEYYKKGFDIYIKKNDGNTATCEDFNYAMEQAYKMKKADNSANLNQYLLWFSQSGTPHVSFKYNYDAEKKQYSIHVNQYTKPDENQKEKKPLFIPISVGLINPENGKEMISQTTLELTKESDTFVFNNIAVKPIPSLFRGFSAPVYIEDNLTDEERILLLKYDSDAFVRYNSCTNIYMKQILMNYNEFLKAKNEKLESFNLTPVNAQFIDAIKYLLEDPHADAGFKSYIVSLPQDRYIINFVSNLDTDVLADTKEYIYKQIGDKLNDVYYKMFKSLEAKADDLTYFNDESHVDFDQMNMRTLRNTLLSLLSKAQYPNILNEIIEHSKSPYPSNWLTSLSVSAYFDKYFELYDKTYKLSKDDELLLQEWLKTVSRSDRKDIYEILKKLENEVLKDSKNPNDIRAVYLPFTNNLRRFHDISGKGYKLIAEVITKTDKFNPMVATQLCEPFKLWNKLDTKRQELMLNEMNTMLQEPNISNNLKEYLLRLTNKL
# Experiment: malaria alanyl aminopeptidase activity blockers – biochemical, fluorogenic H-Leu-NHMec substrate, 1536-well (AID 1445);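 note: plate controls were DMSO full reaction for no effect and no enzyme background for full effect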
# Conditions: recombinant M1AAP, H-Leu-NHMec fluorogenic kinetic assay; at 30 µM, stronger effect = higher value unless noted
row,Compound,inhibition
1,O=c1[nH]ncc(N2CCCCCC2)c1Cl,5.89% (inactive)
2,CN(C(=O)c1c[nH]c(=O)cc1C(F)(F)F)c1ccc(Cl)c(Cl)c1,-1.25% (inactive)
3,CC1(C)OC(=O)C(=NNc2ccccc2[N+](=O)[O-])C(=O)O1,9.4% (inactive)
4,Cn1nc(C(=O)Nc2sc3c(c2C#N)CCCC3)ccc1=O,4.41% (inactive)
5,CCSc1nnc2c(n1)OC1(CCCC1)Nc1ccccc1-2,12.5% (inactive)
6,COC(=O)c1cc(NS(=O)(=O)c2ccc3c(c2)CCC(=O)N3)cc(C(=O)OC)c1,8.87% (inactive)
7,COc1ccc(-c2[nH]c(-c3ccccc3)nc2SCC(=O)NCc2ccco2)cc1OC,4.65% (inactive)
8,Fc1ccc2c(c1)C1C=CCC1C(c1cc3c(cc1Br)OCO3)N2 (configuration not stated),5.12% (inactive)
9,Nc1ccc2c(c1)nc(Cc1ccccc1)n2CCO,9.11% (inactive)
10,Nc1cc(N)nc(SCc2cccnc2)n1,-6.1% (inactive)
11,Cc1ccc(NC(=O)CN(C)CC(=O)Nc2ccccc2Oc2ccccc2)cc1,-4.16% (inactive)
12,COc1ccc(S(=O)(=O)n2nc(OC(=O)c3cccs3)cc2NC(=O)c2cccs2)cc1,3.59% (inactive)
13,Cc1ccc(C(=O)Nc2ccccc2C(=O)O)cc1NC(=O)COc1c(C)cccc1C,4.7% (inactive)
14,COc1ccc(NC(=O)CSc2nnc(Cc3cccn3C)n2-c2ccc(F)cc2)cc1,23.8% (active)
15,C=CCn1c(=O)/c(=C/c2ccc(Cl)cc2)s/c1=C(/C#N)c1nnc2n1CCCCC2,21.5% (inactive)
16,CC(C)(C)NC(=O)C(=O)NNC(=O)COc1ccccc1,20.1% (inactive)
17,CCCCn1c(SCC(=O)Nc2nccs2)nc2ccccc2c1=O,1.43% (inactive)
18,CCNC(=O)COC(=O)C1CCC(=O)N(c2ccc(OC)cc2)C1c1ccc(OC)cc1 (configuration not stated),12.7% (inactive)
19,CN1C(=O)/C(=C/c2coc3ccc(O)cc3c2=O)SC1=S,-2.96% (inactive)
20,CC1CCCC(C)N1NC(=S)Nc1ccc(OC(F)F)cc1 (configuration not stated),3.89% (inactive)
21,Cc1ccccc1OCCCC(=O)Nc1ccccc1C(F)(F)F,-2.79% (inactive)
22,COc1ccc(C2C(C(=O)OCC(=O)Nc3ccc(C)cc3)CCC(=O)N2c2ccc(OC)cc2)cc1 (configuration not stated),23.9% (active)
23,O=C(COC(=O)/C=C/c1ccc(S(=O)(=O)N2CCOCC2)cc1)NCc1ccccc1,7.02% (inactive)

row,Compound,inhibition
1,O=C1C(C2=NC(C(=O)O)C3C(=O)N(c4ccccc4)C(=O)C23)=C(O)c2ccccc21 (configuration not stated),10.7% (inactive)
2,CCOC(=O)C(NC(=O)CC)(Nc1ccccc1OC)C(F)(F)F (configuration not stated),-0.34% (inactive)
3,O=C(CSc1nnnn1-c1cccc2ccccc12)NC(C(=O)O)(c1ccccc1)c1ccccc1,23.1% (inactive)
4,CC(=O)N1CCN(C(=O)COc2ccc(Br)cc2)CC1,1.6% (inactive)
5,CC(=O)C(C)Oc1ccc2c3c(c(=O)oc2c1)CCCC3 (configuration not stated),1.79% (inactive)
6,CCOc1ccccc1NC(=O)CSc1nc2nc(-c3cccs3)cc(C(F)(F)F)c2c(=O)[nH]1,3.01% (inactive)
7,CCCCc1cc(=O)oc2c(CN3CCCC3)c(O)c(Cl)cc12,13.1% (inactive)
8,COc1cc(NC(=S)NC(=O)C(C)C)ccc1NC(=O)c1cc2ccccc2o1,10.7% (inactive)
9,CN(C)S(=O)(=O)c1ccc(N2CCOCC2)nc1,8.35% (inactive)
10,CCOc1ccc(/C=C2/SC(=S)N(C(C(=O)O)c3ccccc3)C2=O)cc1OCC (configuration not stated),12.1% (inactive)
11,COc1ccc(S(=O)(=O)N2CCC(C(=O)Nc3ccc4c(c3)OCCO4)CC2)cc1OC,1.25% (inactive)
12,O=c1c2c(nc3nc(NCc4cccc(Cl)c4)[nH]n13)CCC2,9.8% (inactive)
13,O=C(NCc1ccc2c(c1)OCO2)C1CCCN(S(=O)(=O)c2cccs2)C1 (configuration not stated),24.9% (active)
14,CN(CC(=O)Nc1ccc(N2CCOCC2)cc1)C(=O)COc1ccccc1F,0.51% (inactive)
15,CCCC1=[N+](CC)CCn2c(C)ccc21,47.2% (active)
16,O=C(Nc1ccccc1C(=O)NC(Cc1c[nH]c2ccccc12)C(=O)O)c1ccco1 (configuration not stated),7.54% (inactive)
17,CC1=CC2=NC(=O)CC(C)(C(=O)N(CC(=O)NC(C)C)C3CCCC3)N2C=C1 (configuration not stated),1.08% (inactive)
18,NS(=O)(=O)c1ccc(-c2ccc(/C=N/NC(=O)c3ccccc3O)o2)cc1,11.7% (inactive)
19,O=C(CSc1nc(O)c(Cc2ccccc2)c(=O)[nH]1)N1CCOCC1,0.8% (inactive)
20,CCCOc1ccc(CSc2n[nH]c(C)n2)cc1,8.48% (inactive)
21,O=C(Nc1ccc(F)cc1F)c1ccccc1-c1ccccc1,-1.46% (inactive)
22,O=C(Nc1ccc(-n2nncc2-c2ccco2)cc1)c1cccc(F)c1,1.93% (inactive)
23,COc1cc(NC(=S)N2CCCC(CO)C2)cc(OC)c1 (configuration not stated),-7.92% (inactive)

row,Compound,inhibition
1,COc1ccccc1C(=O)NN1C(=O)/C(=C/c2cccn2C)SC1=S,15.2% (inactive)
2,O=C(O)CN1C(=O)/C(=C\c2cn(CC(=O)N3CCOCC3)c3ccccc23)SC1=S,21.1% (inactive)
3,COc1ccc(C2OC(=O)C(C)(C)C(=O)C2(C)C)cc1OC (configuration not stated),-0.38% (inactive)
4,COc1ccccc1N(C)S(=O)(=O)c1ccc(C(=O)OCC(=O)Nc2cc(C)on2)cc1,-7.23% (inactive)
5,Cc1ccc(N=N/C(=C\O)C(=O)c2ccncc2)cc1,27.6% (active)
6,CCOCc1nnc(NC(=O)c2ccc(NC(C)=O)cc2)s1,1.45% (inactive)
7,Cc1cc(C)c(S(=O)(=O)N2CCN(C)CC2)c(C)c1,4.18% (inactive)
8,COc1cccc(C(=O)NCc2ccccc2OC)c1,0.04% (inactive)
9,COc1ccc(C(=O)N2CCCC(CCC(=O)NCc3ccc(F)c(F)c3)C2)cc1F (configuration not stated),3.11% (inactive)
10,COc1ccc(N/C(C)=C2/C(=O)C(=O)N(CCO)C2c2ccc(Br)cc2)cc1 (configuration not stated),7.27% (inactive)
11,CCOc1ccc(/C=C2\SC(=S)N(C(C(=O)O)c3ccccc3)C2=O)cc1OC (configuration not stated),14.7% (inactive)
12,O=C(CN1c2ccccc2Sc2ccccc21)NNC(=O)Nc1ccc(Cl)c(Cl)c1,0.08% (inactive)
13,Cc1cccc2c1Sc1ccccc1CC2=O,7.62% (inactive)
14,CN1CCN(Cc2c(O)ccc3c(-c4ccccc4)cc(=O)oc23)CC1,20.2% (inactive)
15,O=C1CC(N(Cc2ccco2)C(=O)Nc2ccc(F)cc2)C(=O)N1c1ccc(F)cc1 (configuration not stated),23.6% (active)
16,COCCNC(=O)CN(C(=O)Cn1nnc2ccccc21)c1ccccc1,6.84% (inactive)
17,CCOc1ccc(-c2nnc3ccc(SCC(=O)Nc4nc5ccccc5s4)nn23)cc1,-0.15% (inactive)
18,Cc1nnc(-n2ncc(C#N)c2N)c2nn(-c3cccc(Cl)c3)c(C)c12,0.94% (inactive)
19,CCOc1ccc(Br)cc1S(=O)(=O)Nc1ccc(NC(=O)c2ccccc2C)cc1,7.33% (inactive)
20,Cc1cccc(N(CC(=O)NC2CCCC2)C(=O)CS(=O)CC(=O)Nc2ccc3c(c2)OCO3)c1C (configuration not stated),6.68% (inactive)
21,CCc1c(C)[nH]n(-c2nc(-c3ccccc3)cs2)c1=O,-3.51% (inactive)
22,O=C(NN1C(=O)c2cc(Br)ccc2NC1c1cc(Br)cc(Br)c1O)c1ccncc1 (configuration not stated),15.9% (inactive)
23,CCOC(=O)c1c(C)c2c(n1C)CCC/C2=N\O,5.95% (inactive)

row,Compound,inhibition
1,Brc1ccc(C2Nc3cccc4cccc(c34)N2)s1,1.05% (inactive)
2,Oc1ccc(N=Nc2n[nH]c(-c3ccc(Cl)cc3)n2)cc1,26.6% (active)
3,O=C(NCCc1ccccc1)c1nc2c(nnn2Cc2ccccc2Cl)c(=O)[nH]1,-9.83% (inactive)
4,CCOC(=O)c1ccccc1NC(=O)Cn1c(-c2nonc2N)nc2ccccc21,-0.93% (inactive)
5,Cc1c(Cl)cccc1NC(=O)CCC(=O)N/N=C/c1ccc[nH]1,6.91% (inactive)
6,Cc1cc([N+](=O)[O-])ccc1NC(=S)NC(=O)Cc1ccccc1,23.7% (active)
7,COc1ccc(OC)c(C2CC(c3c(-c4ccccc4)c4cc(Cl)ccc4[nH]c3=O)=NN2S(C)(=O)=O)c1 (configuration not stated),6.89% (inactive)
8,CC(=O)CCc1c(C)nc2ccc(C(=O)O)cc2c1Cl,11.9% (inactive)
9,Cc1ccc(Oc2cc(NC(=O)CCCn3nc([N+](=O)[O-])c(Cl)c3C)cc([N+](=O)[O-])c2)cc1,2.94% (inactive)
10,Cc1ccc(NC2=C(Cl)C(=O)OC2OC(=O)c2ccco2)cc1C (configuration not stated),5.26% (inactive)
11,C=CCOC(=O)C1=C[C@@H](c2coc3ccccc3c2=O)C[C@@H](OCc2ccc(CO)cc2)O1,6.22% (inactive)
12,CCC(=O)Oc1oc(-c2ccccc2)nc1C=Nc1ccccc1OC,24.3% (active)
13,Cn1c(=O)[nH]c(=O)c2c1nc(N1CCCCC1)n2C/C=N/NC(=O)c1cc(Br)ccc1O,20.9% (inactive)
14,Cc1[nH]n(-c2ccccc2)c(=O)c1-c1ccc(Cl)cc1,17.9% (inactive)
15,Cn1cc(/C=N/NC(=O)c2cc3cc(Br)ccc3o2)c2ccccc21,4.78% (inactive)
16,O=C(NCc1ccco1)c1ccc(Cl)c(S(=O)(=O)N2CCOCC2)c1,0.38% (inactive)
17,O=C(NCCCc1ccccc1)c1cc([N+](=O)[O-])ccc1Cl,3.08% (inactive)
18,O=C(Nc1ccc2c(c1)OCO2)C1CCN(S(=O)(=O)c2cccs2)CC1,3.56% (inactive)
19,Cc1ccc(Nc2cc(-n3nc(C)cc3C)ncn2)c(C)c1,-27.3% (inactive)
20,COC(=O)Cc1c(C)c2ccc(OC(C)C)cc2oc1=O,4.34% (inactive)
21,Cc1ccc(CCNC(=O)c2cc(C)nn2-c2ccccc2)cc1,0.72% (inactive)
22,O=C(COc1ncnc2ccccc12)N1CCN(S(=O)(=O)c2ccccc2)CC1,28.2% (active)
23,COc1ccc(C2C(C(=O)OCC(=O)N3CCCCC3)CCC(=O)N2c2ccc(OC)cc2)cc1 (configuration not stated),0.13% (inactive)

# Reference: PubChem BioAssay AID1445 (SRMLSC, 2008)
